One sequence from paper PMC7862700, “An all-to-all approach to the identification of sequence-specific readers for epigenetic DNA modifications on cytosine” can be followed below.

Assay in all cases: DAPPL (digital affinity profiling via proximity ligation, sequencing); 10 mM Tris-HCl pH 7.5, 50 mM NaCl, 1 mM DTT, 4% glycerol, room temperature, 30 min; GST-TFs on glutathione beads, 16-mer random dsDNA library, 0.1% formaldehyde crosslink after washing; high values mean tight binding
Test [1] deals with T1, FEV (Homo sapiens, UniProt Q99581 1-238).
T1 sequence: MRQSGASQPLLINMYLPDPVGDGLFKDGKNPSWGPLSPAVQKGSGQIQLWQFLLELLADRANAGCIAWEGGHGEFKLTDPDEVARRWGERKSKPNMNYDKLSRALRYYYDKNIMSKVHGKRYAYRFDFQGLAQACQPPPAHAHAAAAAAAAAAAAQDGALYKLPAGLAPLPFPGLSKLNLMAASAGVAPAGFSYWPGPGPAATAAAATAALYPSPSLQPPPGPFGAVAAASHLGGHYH
To be noted: protein: recombinant; tags: N-terminal GST; dsDNA, one strand shown. In short, it runs like this:
(§1)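 Binding signal is each hexamer's read frequency for a factor divided by its frequency in the tag-only sample. The factors were GST-fused human transcription factors from yeast, captured on glutathione beads, DNA-barcoded and pooled with that sample. Pools were incubated with 200 nmole of a random double-stranded 16-mer DNA library in Tris/NaCl/DTT/glycerol buffer at room temperature for 30 min, then washed, crosslinked with 0.1% formaldehyde, proximity-ligated with BsaI/T4 ligase (1 h, 37 °C), PCR-amplified and sequenced on an Illumina NextSeq500.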

Test [2] addresses ETV5 (Homo sapiens, UniProt P41161 1-510). To be noted: protein: recombinant; tags: N-terminal GST; dsDNA, one strand shown. In short, it runs like this: as §1
Test [3] concerns the target HSF1 (Homo sapiens, UniProt Q00613 1-529). To be noted: protein: recombinant; tags: N-terminal GST; chain copies: 3; dsDNA, one strand shown. In short, it runs like this: as §1
Test [4] addresses T2, SPIC (Homo sapiens, UniProt Q8N5J4 1-248).
T2 sequence: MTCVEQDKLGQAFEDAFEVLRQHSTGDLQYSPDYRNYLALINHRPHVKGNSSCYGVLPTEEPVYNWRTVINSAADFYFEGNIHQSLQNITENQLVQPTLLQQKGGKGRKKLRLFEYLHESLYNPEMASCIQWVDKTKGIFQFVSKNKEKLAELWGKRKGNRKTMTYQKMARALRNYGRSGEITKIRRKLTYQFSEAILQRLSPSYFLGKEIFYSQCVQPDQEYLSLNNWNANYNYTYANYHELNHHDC
Conditions: protein: recombinant; tags: N-terminal GST; dsDNA, one strand shown. In short, it runs like this: as §1

In test [5] the target is ELF4 (Homo sapiens, UniProt Q99607 1-663). To be noted: protein: recombinant; tags: N-terminal GST; dsDNA, one strand shown. In short, it runs like this: as §1
In test [6] the target is T3, ELK4 (Homo sapiens, UniProt P28324-2 1-405).
T3 sequence: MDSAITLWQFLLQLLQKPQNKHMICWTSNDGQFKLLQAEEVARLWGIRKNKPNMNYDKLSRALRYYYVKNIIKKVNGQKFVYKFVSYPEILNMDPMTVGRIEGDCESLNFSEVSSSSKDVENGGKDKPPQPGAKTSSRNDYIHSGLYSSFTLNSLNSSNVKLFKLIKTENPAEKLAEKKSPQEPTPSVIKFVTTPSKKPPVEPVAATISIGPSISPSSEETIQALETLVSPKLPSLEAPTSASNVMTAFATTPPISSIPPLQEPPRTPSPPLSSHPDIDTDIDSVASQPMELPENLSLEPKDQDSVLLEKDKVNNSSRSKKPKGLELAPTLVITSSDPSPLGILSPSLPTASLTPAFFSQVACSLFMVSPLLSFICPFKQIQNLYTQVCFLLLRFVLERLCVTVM
Conditions: protein: recombinant; tags: N-terminal GST; dsDNA, one strand shown. In short, it runs like this: as §1

Test [7] concerns the target T4, ETV2 (Homo sapiens, UniProt O00321 1-342).
T4 sequence: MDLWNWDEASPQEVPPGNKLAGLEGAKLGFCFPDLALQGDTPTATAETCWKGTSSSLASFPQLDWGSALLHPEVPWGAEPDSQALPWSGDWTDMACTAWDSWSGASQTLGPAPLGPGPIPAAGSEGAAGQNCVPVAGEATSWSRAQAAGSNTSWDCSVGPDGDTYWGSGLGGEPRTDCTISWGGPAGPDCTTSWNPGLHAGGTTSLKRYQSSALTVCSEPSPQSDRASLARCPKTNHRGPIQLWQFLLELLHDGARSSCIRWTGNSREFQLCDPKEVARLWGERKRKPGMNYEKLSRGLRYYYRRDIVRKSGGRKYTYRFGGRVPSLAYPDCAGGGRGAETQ
To be noted: protein: recombinant; tags: N-terminal GST; dsDNA, one strand shown. An outline of the steps:
as §1

Test [8] concerns the target T5, ELF3 (Homo sapiens, UniProt P78545 1-371).
T5 sequence: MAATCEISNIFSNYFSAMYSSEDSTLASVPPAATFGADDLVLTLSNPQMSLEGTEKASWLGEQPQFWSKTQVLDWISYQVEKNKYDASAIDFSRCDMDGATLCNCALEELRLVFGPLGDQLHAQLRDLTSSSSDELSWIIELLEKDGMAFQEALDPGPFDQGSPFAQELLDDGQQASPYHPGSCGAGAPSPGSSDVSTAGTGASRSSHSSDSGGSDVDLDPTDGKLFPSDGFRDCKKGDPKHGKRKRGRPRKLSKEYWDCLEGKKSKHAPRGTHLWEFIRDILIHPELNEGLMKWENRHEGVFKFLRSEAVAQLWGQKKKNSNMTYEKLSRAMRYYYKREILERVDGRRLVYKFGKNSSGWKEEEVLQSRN
Conditions: protein: recombinant; tags: N-terminal GST; dsDNA, one strand shown. An outline of the steps: as §1

Test [9] deals with CRX (Homo sapiens, UniProt O43186 1-299). Conditions: protein: recombinant; tags: N-terminal GST; dsDNA, one strand shown. In short, it runs like this: as §1
In test [10] the target is ETV1 (Homo sapiens, UniProt P50549 1-477). Conditions: protein: recombinant; tags: N-terminal GST; dsDNA, one strand shown. In short, it runs like this: as §1
Test [11] has as its target T6, ERF (Homo sapiens, UniProt P50548 1-548).
T6 sequence: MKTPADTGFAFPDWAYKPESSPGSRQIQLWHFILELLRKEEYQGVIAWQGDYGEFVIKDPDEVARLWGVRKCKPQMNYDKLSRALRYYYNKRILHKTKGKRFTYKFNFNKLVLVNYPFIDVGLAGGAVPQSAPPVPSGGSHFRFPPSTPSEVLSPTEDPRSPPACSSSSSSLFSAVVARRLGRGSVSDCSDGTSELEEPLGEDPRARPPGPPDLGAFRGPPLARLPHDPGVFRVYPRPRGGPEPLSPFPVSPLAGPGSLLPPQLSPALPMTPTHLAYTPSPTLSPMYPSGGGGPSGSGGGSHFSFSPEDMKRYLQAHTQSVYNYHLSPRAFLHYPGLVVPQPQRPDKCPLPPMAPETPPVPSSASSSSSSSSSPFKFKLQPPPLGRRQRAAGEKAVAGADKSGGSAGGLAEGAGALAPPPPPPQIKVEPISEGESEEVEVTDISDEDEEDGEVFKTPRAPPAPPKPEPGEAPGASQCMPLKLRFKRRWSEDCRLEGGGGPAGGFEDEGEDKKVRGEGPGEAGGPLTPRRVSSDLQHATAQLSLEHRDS
Conditions: protein: recombinant; tags: N-terminal GST; dsDNA, one strand shown. In short, it runs like this: as §1

Test [12] has as its target T7, ETV3L (Homo sapiens, UniProt Q6ZN32 1-361).
T7 sequence: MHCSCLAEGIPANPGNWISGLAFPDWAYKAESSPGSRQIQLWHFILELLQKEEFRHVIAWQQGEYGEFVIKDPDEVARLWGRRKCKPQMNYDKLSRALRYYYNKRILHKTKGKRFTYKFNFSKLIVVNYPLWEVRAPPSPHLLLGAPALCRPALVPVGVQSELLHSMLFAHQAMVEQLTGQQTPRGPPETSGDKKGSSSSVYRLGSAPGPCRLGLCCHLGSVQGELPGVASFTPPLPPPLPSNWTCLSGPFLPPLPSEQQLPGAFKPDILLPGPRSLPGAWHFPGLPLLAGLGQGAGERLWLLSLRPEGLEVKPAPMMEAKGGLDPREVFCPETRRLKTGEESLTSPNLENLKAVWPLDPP
Conditions: protein: recombinant; tags: N-terminal GST; dsDNA, one strand shown. An outline of the steps: as §1

Test [13] has as its target T8, ETS2 (Homo sapiens, UniProt P15036 1-469).
T8 sequence: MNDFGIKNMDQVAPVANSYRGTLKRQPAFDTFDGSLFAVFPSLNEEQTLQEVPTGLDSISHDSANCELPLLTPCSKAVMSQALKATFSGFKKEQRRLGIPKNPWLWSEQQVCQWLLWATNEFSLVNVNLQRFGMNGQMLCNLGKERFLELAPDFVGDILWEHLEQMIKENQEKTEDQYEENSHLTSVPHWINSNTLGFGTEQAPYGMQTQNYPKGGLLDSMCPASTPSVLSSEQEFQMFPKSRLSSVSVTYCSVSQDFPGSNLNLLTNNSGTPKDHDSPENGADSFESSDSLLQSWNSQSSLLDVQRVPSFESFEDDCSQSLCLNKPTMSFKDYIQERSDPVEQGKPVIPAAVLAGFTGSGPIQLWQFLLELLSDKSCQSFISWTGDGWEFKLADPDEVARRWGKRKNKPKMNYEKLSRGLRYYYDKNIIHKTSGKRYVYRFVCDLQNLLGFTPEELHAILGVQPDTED
To be noted: protein: recombinant; tags: N-terminal GST; dsDNA, one strand shown. In short, it runs like this: as §1

Test [14] has as its target T9, SPDEF (Homo sapiens, UniProt O95238 1-335).
T9 sequence: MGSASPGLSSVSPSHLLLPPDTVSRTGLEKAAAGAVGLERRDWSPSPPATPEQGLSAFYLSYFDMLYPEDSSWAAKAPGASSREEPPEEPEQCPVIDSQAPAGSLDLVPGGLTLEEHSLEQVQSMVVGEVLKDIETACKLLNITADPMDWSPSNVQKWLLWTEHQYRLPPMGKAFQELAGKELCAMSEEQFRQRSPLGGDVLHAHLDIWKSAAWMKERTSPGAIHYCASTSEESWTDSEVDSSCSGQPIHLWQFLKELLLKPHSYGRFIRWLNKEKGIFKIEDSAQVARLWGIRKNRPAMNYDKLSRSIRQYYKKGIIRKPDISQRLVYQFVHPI
Conditions: protein: recombinant; tags: N-terminal GST; dsDNA, one strand shown. In short, it runs like this: as §1

The target of test [15] is T10, ETV7 (Homo sapiens, UniProt Q9Y603 1-341).
T10 sequence: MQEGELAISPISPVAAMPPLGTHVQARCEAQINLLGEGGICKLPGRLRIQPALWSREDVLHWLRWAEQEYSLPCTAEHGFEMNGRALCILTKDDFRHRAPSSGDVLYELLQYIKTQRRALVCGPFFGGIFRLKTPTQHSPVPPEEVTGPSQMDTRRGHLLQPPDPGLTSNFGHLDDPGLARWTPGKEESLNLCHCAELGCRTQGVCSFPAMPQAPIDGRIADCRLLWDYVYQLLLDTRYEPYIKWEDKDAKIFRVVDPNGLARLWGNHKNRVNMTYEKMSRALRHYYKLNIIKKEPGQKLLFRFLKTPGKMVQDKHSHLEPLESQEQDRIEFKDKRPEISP
To be noted: protein: recombinant; tags: N-terminal GST; dsDNA, one strand shown. An outline of the steps: as §1

The target of test [16] is T11, ELF5 (Homo sapiens, UniProt Q9UKW6-2 1-255).
T11 sequence: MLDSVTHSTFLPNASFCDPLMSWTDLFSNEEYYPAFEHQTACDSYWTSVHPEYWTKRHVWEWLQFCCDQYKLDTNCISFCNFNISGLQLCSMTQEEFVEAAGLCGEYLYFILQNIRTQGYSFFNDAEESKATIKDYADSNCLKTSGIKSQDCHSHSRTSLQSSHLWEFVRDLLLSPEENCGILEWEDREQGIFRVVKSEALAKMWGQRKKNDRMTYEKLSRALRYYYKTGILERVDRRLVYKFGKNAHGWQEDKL
Conditions: protein: recombinant; tags: N-terminal GST; dsDNA, one strand shown. An outline of the steps:
as §1

In test [17] the target is T12, ETV3 (Homo sapiens, UniProt P41162-2 1-143).
T12 sequence: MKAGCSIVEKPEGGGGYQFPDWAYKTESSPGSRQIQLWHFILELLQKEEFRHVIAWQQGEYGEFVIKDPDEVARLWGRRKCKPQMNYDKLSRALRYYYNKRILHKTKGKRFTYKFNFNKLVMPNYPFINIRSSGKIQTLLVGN
Conditions: protein: recombinant; tags: N-terminal GST; dsDNA, one strand shown. An outline of the steps: as §1

Test [18] concerns the target ETV6 (Homo sapiens, UniProt P41212 1-452). Conditions: protein: recombinant; tags: N-terminal GST; dsDNA, one strand shown. In short, it runs like this:
as §1

Chain of HSF1 (Q00613 whole entry): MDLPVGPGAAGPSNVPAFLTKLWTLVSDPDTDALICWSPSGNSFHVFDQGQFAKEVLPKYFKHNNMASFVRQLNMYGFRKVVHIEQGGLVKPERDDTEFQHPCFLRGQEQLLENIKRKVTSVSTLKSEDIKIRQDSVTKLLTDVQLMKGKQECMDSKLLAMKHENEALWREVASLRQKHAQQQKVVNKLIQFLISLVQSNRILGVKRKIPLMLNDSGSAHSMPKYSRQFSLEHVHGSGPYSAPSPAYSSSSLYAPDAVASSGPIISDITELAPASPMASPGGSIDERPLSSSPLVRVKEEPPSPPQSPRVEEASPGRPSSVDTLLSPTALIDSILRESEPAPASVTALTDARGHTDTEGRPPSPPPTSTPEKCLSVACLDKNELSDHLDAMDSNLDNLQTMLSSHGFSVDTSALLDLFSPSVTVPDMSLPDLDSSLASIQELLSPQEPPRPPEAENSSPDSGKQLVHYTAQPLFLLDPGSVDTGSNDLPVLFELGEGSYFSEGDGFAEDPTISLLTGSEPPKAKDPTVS
Chain of ETV6 (P41212 whole entry): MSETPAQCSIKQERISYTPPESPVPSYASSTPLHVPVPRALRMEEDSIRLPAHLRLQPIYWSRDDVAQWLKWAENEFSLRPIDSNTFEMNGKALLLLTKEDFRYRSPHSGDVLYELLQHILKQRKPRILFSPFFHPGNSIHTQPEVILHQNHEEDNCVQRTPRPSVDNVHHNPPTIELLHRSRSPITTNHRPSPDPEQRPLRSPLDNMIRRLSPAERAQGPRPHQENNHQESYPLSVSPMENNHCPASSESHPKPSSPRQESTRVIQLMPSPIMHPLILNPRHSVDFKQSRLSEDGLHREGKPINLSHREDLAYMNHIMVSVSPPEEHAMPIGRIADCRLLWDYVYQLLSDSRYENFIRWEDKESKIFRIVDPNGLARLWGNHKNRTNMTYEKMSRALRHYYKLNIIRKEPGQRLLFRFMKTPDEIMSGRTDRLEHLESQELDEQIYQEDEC
Chain of ETV5 (P41161 whole entry): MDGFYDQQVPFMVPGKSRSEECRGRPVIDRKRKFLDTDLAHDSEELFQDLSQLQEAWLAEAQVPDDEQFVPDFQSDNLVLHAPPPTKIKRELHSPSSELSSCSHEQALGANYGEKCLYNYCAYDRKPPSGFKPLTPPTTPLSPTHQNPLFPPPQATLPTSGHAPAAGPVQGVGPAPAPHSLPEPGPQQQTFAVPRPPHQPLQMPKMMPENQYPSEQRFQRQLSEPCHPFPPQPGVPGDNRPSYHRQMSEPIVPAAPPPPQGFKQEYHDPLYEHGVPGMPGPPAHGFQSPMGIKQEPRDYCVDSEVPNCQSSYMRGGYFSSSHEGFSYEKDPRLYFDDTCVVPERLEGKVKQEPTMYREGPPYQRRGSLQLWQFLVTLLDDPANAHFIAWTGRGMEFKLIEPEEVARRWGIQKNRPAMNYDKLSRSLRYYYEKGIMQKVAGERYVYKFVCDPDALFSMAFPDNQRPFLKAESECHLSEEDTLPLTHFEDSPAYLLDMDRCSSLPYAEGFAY
Chain of ELF4 (Q99607 whole entry): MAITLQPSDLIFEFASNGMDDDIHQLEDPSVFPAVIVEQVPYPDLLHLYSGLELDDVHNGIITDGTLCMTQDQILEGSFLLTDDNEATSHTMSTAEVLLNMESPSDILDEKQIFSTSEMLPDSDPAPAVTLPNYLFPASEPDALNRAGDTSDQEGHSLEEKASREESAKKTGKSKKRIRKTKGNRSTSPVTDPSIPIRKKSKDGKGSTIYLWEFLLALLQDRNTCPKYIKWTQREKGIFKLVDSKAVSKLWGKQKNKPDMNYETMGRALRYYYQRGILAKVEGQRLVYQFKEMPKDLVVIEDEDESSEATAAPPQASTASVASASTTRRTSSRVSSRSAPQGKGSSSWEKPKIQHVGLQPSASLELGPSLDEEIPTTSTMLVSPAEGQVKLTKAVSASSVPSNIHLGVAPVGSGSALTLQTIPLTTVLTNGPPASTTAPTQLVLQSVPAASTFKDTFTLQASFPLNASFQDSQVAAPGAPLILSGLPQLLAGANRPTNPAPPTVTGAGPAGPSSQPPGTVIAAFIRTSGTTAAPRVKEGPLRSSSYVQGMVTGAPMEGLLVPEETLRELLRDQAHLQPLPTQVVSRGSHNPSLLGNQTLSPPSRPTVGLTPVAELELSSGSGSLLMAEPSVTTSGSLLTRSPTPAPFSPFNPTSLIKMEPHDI
Chain of ETV1 (P50549 whole entry): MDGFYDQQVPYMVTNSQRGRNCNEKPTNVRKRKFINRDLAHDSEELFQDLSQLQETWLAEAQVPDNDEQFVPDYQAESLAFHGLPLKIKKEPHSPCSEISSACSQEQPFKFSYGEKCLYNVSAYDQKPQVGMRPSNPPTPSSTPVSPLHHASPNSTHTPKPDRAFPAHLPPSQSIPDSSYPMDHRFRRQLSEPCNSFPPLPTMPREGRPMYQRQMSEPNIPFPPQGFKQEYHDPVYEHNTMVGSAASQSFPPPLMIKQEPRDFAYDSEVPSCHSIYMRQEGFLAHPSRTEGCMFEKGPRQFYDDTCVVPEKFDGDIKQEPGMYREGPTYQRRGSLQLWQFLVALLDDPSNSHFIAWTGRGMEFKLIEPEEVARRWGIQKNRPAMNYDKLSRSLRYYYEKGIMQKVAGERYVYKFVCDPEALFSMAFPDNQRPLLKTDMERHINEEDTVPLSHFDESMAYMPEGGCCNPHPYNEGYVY
Chain of CRX (O43186 whole entry): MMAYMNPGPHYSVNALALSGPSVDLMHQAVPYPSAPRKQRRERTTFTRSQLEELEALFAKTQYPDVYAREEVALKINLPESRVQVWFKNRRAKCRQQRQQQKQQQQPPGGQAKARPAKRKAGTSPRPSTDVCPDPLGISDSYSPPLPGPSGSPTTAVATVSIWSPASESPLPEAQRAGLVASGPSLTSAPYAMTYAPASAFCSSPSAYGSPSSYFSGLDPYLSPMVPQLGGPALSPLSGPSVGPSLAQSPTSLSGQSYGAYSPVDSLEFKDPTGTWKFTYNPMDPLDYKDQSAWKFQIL

As to TCATTC, the binding signal in [1] is 1.19 fold enrichment (6-mer frequency, TF over GST control); in test [2], 1.19 fold enrichment (6-mer frequency, TF over GST control); in test [3] it was 1.5 fold enrichment (6-mer frequency, TF over GST control); in [4] it was 1.13 fold enrichment (6-mer frequency, TF over GST control); in [5], 1.26 fold enrichment (6-mer frequency, TF over GST control); in [6] it was 1.34 fold enrichment (6-mer frequency, TF over GST control). Besides, the binding signal in test [7] is 1.27 fold enrichment (6-mer frequency, TF over GST control); in test [8] it was 1.2 fold enrichment (6-mer frequency, TF over GST control); in test [9], 1.22 fold enrichment (6-mer frequency, TF over GST control); in [10] it was 1.2 fold enrichment (6-mer frequency, TF over GST control); in test [11] it was 1.15 fold enrichment (6-mer frequency, TF over GST control); in [12] it was 1.28 fold enrichment (6-mer frequency, TF over GST control). The binding signal was 1.13 fold enrichment (6-mer frequency, TF over GST control) in [13]; 1.09 fold enrichment (6-mer frequency, TF over GST control) in test [14]; 1.15 fold enrichment (6-mer frequency, TF over GST control) in test [15]; 1.12 fold enrichment (6-mer frequency, TF over GST control) in [16]; 1.21 fold enrichment (6-mer frequency, TF over GST control) in test [17]; 1.24 fold enrichment (6-mer frequency, TF over GST control) in test [18].
